In the library only some 19% were active in any assay of this set; here they are far more common.
KB-V1 MDR tox = KB-V1 MDR subline cytotoxicity. KB-V1 MDR cells viability, CellTiter-Glo, 72 h. 400,000 compounds, 3.4% hits. Potency, µM (doses to about 46.1 µM), hits mostly cytotoxic; further: nearly all actives have a fitted effect of over 60% in size
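KB-V1 MDR subline cells in DMEM (phenol-red free, 10% FBS) exposed to compounds in qHTS concentration series for 72 h at 37 degrees C. Viability read by CellTiter-Glo luminescence; concentration-effect curves fitted after normalization and correction.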
HT1080NT lethal = kills 2HG-producing HT-1080-NT fibrosarcoma cells; HT-1080-NT fibrosarcoma viability, CellTiter-Glo ATP luminescence, 48 h; 360,000 compounds, 1.6% hits; Potency, µM (series often up to 46.1 µM), inactives show at the highest dose activity, negative = less viability, hits mostly cytotoxic;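 further: NT is the 2HG producing partner of a matched IDH1 knockdown line; 0% = DMSO-treated cells and -100% = media-only wells without cells; nearly all actives have a fitted effect of over 55% in size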
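HT-1080-NT; 750 cells/well; 5% FBS RPMI; 48 h compound, 37 degrees C; CellTiter-Glo luminescence; curve fitting and curve-class assignment.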
TDP1 cell CPT = growth inhibition of DT40 Tdp1-/-;hTDP1 cells with camptothecin (screen for TDP1 inhibitors). Potency, µM (series often up to 46.2 µM), for the others: top-dose activity change, negative = growth inhibition, hits mostly inhibitors. chicken DT40 Tdp1-/-;hTDP1 cells + 20 nM CPT, ATP luminescence, 48 h. 420,000 compounds, 12% hits; further: nearly all actives have a fitted effect of over 55% in size
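Cell growth measured by CellTiter-Glo luminescence after a minimum 48 h, 37 C compound exposure with 20 nM CPT in Tdp1-knockout DT40 cells stably expressing hTDP1, seeded 400/well; qHTS titration format.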
HT1080 IDH1KD tx = kills HT-1080 cells with IDH1 knockdown; HT-1080 IDH1 knockdown viability, ATP luminescence, 48 h; Potency, µM (titrated, usually from 46.1 µM), without a hit: at the highest dose activity, negative = toxicity, usual class: cytotoxic; 360,000 compounds, 2% hits; AID 686971;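 further: 0% = DMSO wells and -100% = cell-free medium wells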
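HT-1080-IDH1KD cells (IDH1 knocked down), 750/well in RPMI with 5% FBS, treated with compound 48 h at 37 degrees C. Viability by CellTiter-Glo luminescence, normalised to DMSO and no-cell wells; concentration-response curves classed.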
KB-3-1 cytotox = KB-3-1 parental cell cytotoxicity. 400,000 compounds, 1.4% hits. Potency, µM (doses to about 46.1 µM), most hits filed as cytotoxic. KB-3-1 viability, CellTiter-Glo ATP luminescence, 72 h. AID 1347075; further: nearly all actives have a fitted effect of over 60% in size
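Using CellTiter-Glo luminescence, growth of non-resistant KB-3-1 adenocarcinoma cells is assessed 72 h after pin-tool compound addition at 37 °C. Normalized responses across the concentration series yield fitted curves.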
DT40 TDP1 no CPT = qHTS for Inhibitors of human tyrosyl-DNA phosphodiesterase 1 (TDP1): qHTS in cells in absence of CPT; AID 686978, 2013; DT40 Tdp1-/- hTDP1 cells, no CPT, ATP luminescence, 48 h; 420,000 compounds, 15% hits; Potency, µM (doses to about 46.2 µM), inactives show at the highest dose activity change, negative = growth inhibition, actives largely listed as inhibitors; further: nearly all actives have a fitted effect of over 55% in size
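Seeded 400 DT40-hTDP1 cells/well (vehicle DMSO, no 20 nM CPT); pinned compounds; ≥48 hr at 37 °C; CellTiter-Glo luminescence as viability measure.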
Starred values were filed as active, the others as inactive; i = inactive; ? = inconclusive; . = no result given; [ ] = remark or other dose. The call rests on the fitted dose curve; in most records, active means well fitted curve in the direction sought with a large enough effect; inconclusive means small, poorly fitted or top-dose-only effect, or another doubt; inactive means no such curve, though single readings can be large; an effect the other way counts as inactive or inconclusive. Unless noted, on the % scale 0 is the no-effect control and ±100 the full control effect; potency means the concentration at half of the fitted maximal effect.

SMILES | KB-V1 MDR tox | HT1080NT lethal | TDP1 cell CPT | HT1080 IDH1KD tx | KB-3-1 cytotox | DT40 TDP1 no CPT
CCOc1cccc(C(=O)Nc2nc3c(s2)CC(C(C)(C)C)CC3)c1 (stereo not drawn) | i | . | 20.6µM* | . | i | 20.6µM*
Cc1ccc2nc(-c3cccc(-c4cccc(Cl)c4)c3)c(NCc3ccccc3)n2c1 | ? | ? | 9.2µM* | ? | i | ?
Nc1nc(N(Cc2ccccc2)Cc2ccccc2)nc(C(F)(F)F)n1 | i | -54.7% | -31.0% | ? | i | -21.9%
c1ccc(OCCCn2ccnc2)cc1 | ? | 10.6% | -0.6% | 12.5% | i | -4.0%
CCOC(=O)c1sc(NC(=O)Nc2ccc(F)cc2)nc1C | ? | -7.1% | ? | -1.8% | ? | ?
COCC(=O)Nc1cc(C(=O)N2CCc3ccccc3C2)c2c(c1)nc(-c1ccncc1)n2C | . | . | 2.5%[9.04 µM] | . | . | -12.1%
O=C(N/N=C/c1cn(-c2ccccc2)nc1-c1cc2ccccc2o1)c1c[nH]c2ccccc12 | i | -23.5% | ? | -22.8% | i | 4.61µM*
CCNC(=O)C1(C)CCN(C(=O)c2ccc(N(C)C)cc2)C1 (stereo not drawn) | i | 24.6% | 3.4% | 26.8% | i | 4.2%
Cc1ccc(S(=O)(=O)N2CCCCC2)cc1C(=O)N(C)CCOc1ccccc1 | i | 26.9% | -24.5% | 0.2% | i | -12.7%
CCCCCCCN1C(Nc2ccccc2)=NC[C@@H]1CC(C)C | ? | -2.7% | 11.6µM* | 1.5% | ? | 16.4µM*
COc1ccc(Cl)cc1NS(=O)(=O)c1cccc(C(=O)NC2CCN(Cc3ccccc3)CC2)c1 | i | ? | ? | -20.8% | i | ?
COc1ccc(C(=O)NNC(=O)CSc2nnc(C)n2C)cc1 | i | 0.7% | -8.4% | -6.5% | i | -2.8%
COc1ccc(S(=O)(=O)N2CCCCCC2)cc1NC(=O)CN(C)Cc1ccc2c(c1)OCO2 | i | -17.2% | ? | ? | i | 20.6µM*
O=C(COc1ccc(Br)cc1Br)Nc1ccc(S(=O)(=O)Nc2ncccn2)cc1 | ? | . | . | . | i | .
COc1ccc(-c2nc3nc(C)cc(Nc4ccc(C(C)=O)cc4)n3n2)cc1 | ? | . | ? | . | ? | 14.6µM*
CCNc1nc(NCC)nc(Oc2ccc(OCC)nn2)n1 | i | -1.1% | -2.4% | -12.9% | i | -0.1%
O=C(NCCc1csc(-c2cccnc2)n1)c1cccs1 | i | 8.4% | ? | 9.0% | i | 20.6µM*
COc1ccccc1N1CCN(CC(O)COc2c(OC)cccc2OC)CC1 (stereo not drawn) | ? | -14.7% | 16.4µM* | -13.8% | i | ?
CCC(C)NC(=O)CCSc1nc(-c2ccc(OC)cc2)cc(C(F)(F)F)n1 (stereo not drawn) | ? | . | ? | . | i | 16.4µM*
O=C(Cc1ccccc1)Nc1ncnc2c1C(c1ccccc1)c1c(ccc3ccccc13)O2 (stereo not drawn) | 18.4µM* | . | . | . | ? | .
CCNC(=S)NN=C1CCC(C(C)(C)C)CC1 (stereo not drawn) | i | 15.2% | ? | -1.4% | i | 18.4µM*
Cc1ccc(-n2nnnc2SCC(=O)N2CCCCC2)cc1 | 9.2µM* | 2.5% | -17.2% | -1.2% | i | -16.5%
COc1ccc(C(=O)/C=C/Nc2ccc([N+](=O)[O-])cc2)cc1 | i | 8.6% | -7.5% | 4.9% | i | -1.7%
CCn1c(O)c(N=NC(=O)C(O)c2ccccc2)c2ccccc21 (stereo not drawn) | i | -3.3% | 23.1µM* | -6.6% | i | 20.6µM*
COc1ccc(Oc2ncc3nc(-c4cccs4)c(=O)n(Cc4cccs4)c3n2)cc1 | . | . | -4.7% | . | . | -10.9%
SMILES | KB-V1 MDR tox | HT1080NT lethal | TDP1 cell CPT | HT1080 IDH1KD tx | KB-3-1 cytotox | DT40 TDP1 no CPT
O=C(Nc1ccccc1C(=O)NCc1ccco1)c1ccco1 | ? | -0.7% | -1.2% | -1.2% | i | 1.0%
COc1cc(C(O)c2nc(-c3cccc4cccnc34)cs2)ccc1F (stereo not drawn) | i | -2.4% | ? | 4.7% | i | ?
CC1CCN(S(=O)(=O)c2ccc3c(c2)N(CC(=O)NCCN(C)C)C(=O)CS3)CC1 | ? | . | -16.4% | . | i | 3.9%
CCOC(=O)CNC(=O)CN1CCCN(S(=O)(=O)c2ccc(Br)s2)CC1 | i | -7.6% | -24.1% | -7.2% | i | ?
COC(=O)c1c(NC(=O)CC2Nc3cc(C)c(C)cc3NC2=O)sc(C)c1C (stereo not drawn) | ? | 6.0% | 20.6µM* | 0.7% | i | ?
CC(=O)c1ccc(S(=O)(=O)NC2CC(=O)N(c3ccc(C)c(C)c3)C2)cc1 (stereo not drawn) | i | -3.2% | 14.6µM* | -9.9% | i | 14.6µM*
Cc1cccc(-c2nc(SCC(=O)NCC3CCCO3)c3c(=O)n(C)c(=O)n(C)c3n2)c1 (stereo not drawn) | i | . | -6.7% | . | i | 0.1%
CCCC(=O)Nc1nc2c(s1)CC(C(C)(C)C)CC2 (stereo not drawn) | i | . | 18.4µM* | . | i | 20.6µM*
O=C(Nc1cc(-c2nc3ccccc3o2)ccc1Cl)c1ccc(N2CCCCC2)c([N+](=O)[O-])c1 | i | . | ? | . | i | 18.4µM*
Cc1ccc(C2CC(=O)n3nc(-c4cccc(C)c4)nc3S2)cc1 (stereo not drawn) | ? | . | -1.2% | . | i | -11.6%
Cc1cc(C(=O)NNC2CC(=O)N(c3ccc4ccccc4c3)C2=O)c(C)o1 (stereo not drawn) | i | 8.4% | 0.0% | 3.1% | i | 7.1%
COc1ccc(C(=O)N2CC(=O)Nc3ccc(C)cc3C2c2ccccc2)c(OC)c1 (stereo not drawn) | i | . | ? | . | i | ?
CN(Cc1ccc([N+](=O)[O-])cc1)c1ccccc1 | i | -12.5% | -19.1% | -2.8% | i | -5.4%
Cn1c(=O)[nH]c(=O)c2c1nc(CN1CCN(c3ccccc3F)CC1)n2CCCc1ccccc1 | ? | 3.3% | ? | 3.2% | i | 14.1µM*
COc1cccc(-c2cncnc2NCCc2cnc[nH]2)c1 | . | . | 2.59µM* | . | . | ?
COc1ccc(N2CCN(Cc3cccn3-c3nnc(N4CCN(C5CCCCC5)CC4)s3)CC2)cc1 | i | . | 20.6µM* | . | i | 20.6µM*
Nc1ncnc2c1ncn2[C@@H]1O[C@H](C(=O)Nc2cc(C(F)(F)F)cc(C(F)(F)F)c2)[C@@H](O)[C@H]1O | i | -17.2% | -18.4% | -14.9% | i | ?
